Inconclusive results are not listed. Calls of active or inactive are those of the source. Unless noted, the call rests on the fitted dose curve; in most records, active means well fitted curve in the direction sought with a large enough effect; inconclusive means small, poorly fitted or top-dose-only effect, or another doubt; inactive means no such curve, though single readings can be large; an effect the other way counts as inactive or inconclusive.
Legend:
[1] = Cell Viability - BJ (AID 421; calls by dose curve;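 further: potency means the concentration at half of the fitted maximal effect; cells exposed to compound for 40 hours at 37 °C before readout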); details: BJ fibroblast viability, qHTS
Summary of the method: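 Luminescent ATP signal (CellTiter-Glo, 20 min at room temperature) served as the read-out of viable BJ cells after 40 hours of compound treatment. Responses were scaled between DMSO and 100 uM tamoxifen, and AC50 values were obtained by Hill modeling.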

[2] = Cell Viability - Jurkat (AID 426;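 active means dose-dependent loss of cell ATP signal giving a full or clear fitted curve, ranked by lower potency value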;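 further: potency means the concentration at half of the fitted maximal effect; cells exposed to compound for 40 hours at 37 °C before ATP read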); details: qHTS
Summary of the method: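 Cytotoxicity was scored as loss of cellular ATP, measured by luciferase-based luminescence, in Jurkat clone E6-1 cells after 40 h compound treatment; tamoxifen and doxorubicin served as positive controls.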

[3] = Cell Viability - Hek293 (AID 427;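 active means compounds whose dose-response curve shows a full or clear partial loss of cell viability, called from curve shape rather than a numeric limit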;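 further: potency means the concentration at half of the fitted maximal effect; cells exposed to compound for 40 hours at 37 °C before reading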); details: qHTS
Summary of the method: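 Luminescent ATP read-out (CellTiter-Glo, 20 min RT) after 40 hr compound exposure at 37 °C in complete medium. Signal normalized to DMSO (basal) and 100 uM tamoxifen (100% inhibition); concentration-response fitted with the standard Hill equation to give AC50.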

[4] = Cell Viability - HepG2 (AID 433; calls by dose curve;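 further: potency means the concentration at half of the fitted maximal effect; potency for ATP loss meaning cytotoxicity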); details: qHTS
Summary of the method: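 Cytotoxicity read as ATP loss (CellTiter-Glo luminescence) after 40 hr compound exposure of HepG2, 1500 cells/well, 37 °C. AC50 by Hill equation; 0% set by DMSO, 100% inhibition by 100 uM tamoxifen.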

[5] = Cell Viability - SK-N-SH (AID 435; calls by dose curve; further: potency means the concentration at half of the fitted maximal effect); details: SK-N-SH neuroblastoma cell viability qHTS
Summary of the method: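 qHTS cytotoxicity: CellTiter-Glo ATP luminescence after 40 h compound exposure of human neuroblastoma SK-N-SH cells at 37 °C. AC50 derived by Hill-equation fitting, with DMSO as basal and 100 uM tamoxifen as full inhibition.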

[6] = molecular target: Mitogen-activated protein kinase 10 (Mus musculus) (UniProt Q61831); experiment: JNK3 AlphaScreen Assay (AID 530; active means well fitted curve in either direction with a large enough effect, not every such curve was filed as active;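 further: kinase came from lysate of stimulated human HepG2 cells; signal reports phosphorylation of biotinylated GST-cJun 1-79 at Ser73 with 10 µM ATP; on the % scale 0 is the no-effect control and ±100 the full control effect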)
Summary of the method: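 Kinase buffer: 20 mM Tris-HCl pH 7.6, 10 mM MgCl2, 1 mM DTT, 0.1 mM Na3VO4, 0.01% Tween-20; ATP 10 uM. Substrate biotin-GST-cJun(1-79), enzyme from activated HepG2 lysates. Detection by Ser73 phospho-antibody AlphaScreen.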

[7] = Cell Viability - N2a (AID 540); details: N2a mouse neuroblastoma cell viability; activity change, negative = cytotoxicity: at 92.2 µM (top of the series);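 further: plate controls were DMSO alone for no effect and tamoxifen control for full effect; nearly all actives have a fitted effect of over 45% in size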
Summary of the method: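 In this qHTS cytotoxicity screen, ATP-dependent luciferase luminescence reports viable N2a cells after a 40 hr compound exposure in complete culture medium. Potencies are AC50 values from standard Hill equation fits.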

[8] = Cell Viability - NIH 3T3 (AID 541); details: NIH 3T3 cell viability, qHTS; activity change, negative = cytotoxicity: at 92.2 µM (top of the series);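 further: plate controls were DMSO alone for no effect and tamoxifen positive control for full effect; nearly all actives have a fitted effect of over 25% in size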
Summary of the method: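 In this cytotoxicity screen, acute toxicity is scored as an ATP drop measured by CellTiter-Glo in NIH 3T3 fibroblasts following a 40 hr, 37 °C incubation with compound.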

[9] = Cell Viability - HUV-EC-C (AID 542); further: on the % scale 0 is the no-effect control and ±100 the full control effect; nearly all actives have a fitted effect of over 35% in size
Summary of the method: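 Concentration-dependent ATP loss in HUV-EC-C cells is the measure. Exposure lasts 40 hr at 37 °C; luminescence follows CellTiter-Glo addition, and Hill fits give AC50.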

[10] = Cell Viability - H-4-II-E (AID 543); further: on the % scale 0 is the no-effect control and ±100 the full control effect; nearly all actives have a fitted effect of over 35% in size
Summary of the method: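 AC50 from Hill-modelled qHTS concentration-response curves. H-4-II-E rat hepatoma cells in complete medium, 40 hr exposure at 37 °C, viability by CellTiter-Glo ATP luminescence.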

[11] = Cell Viability - SH-SY5Y (AID 544); further: nearly all actives have a fitted effect of over 55% in size
Summary of the method: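 Quantitative HTS in SH-SY5Y neuroblastoma cells, 40 hr treatment at 37 °C, ATP content by luciferase luminescence; AC50 from Hill fits.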

[12] = Cell Viability - Renal Proximal Tubule (AID 545); details: renal proximal tubule cells viability, primary cells of rat origin; at 91.7 µM (top of the series); further: nearly all actives have a fitted effect of over 40% in size
Summary of the method: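 Viability taken as intracellular ATP (CellTiter-Glo luminescence) after 40 hr, 37 °C compound treatment of primary proximal tubule cells from rat kidney, 1000 cells/well; Hill-equation fits of qHTS concentration-response data gave AC50.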

[13] = Cell Viability - Mesenchymal (AID 546); details: mesenchymal cells viability, qHTS; activity change, negative = cytotoxicity: at 91.7 µM (top of the series);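 further: cells exposed to compound for 40 hours before reading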
Summary of the method: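 CellTiter-Glo luminescence (intracellular ATP, 20 min room temperature) after 40 hr compound exposure at 37 °C of 1000 glomerulus-derived human kidney mesenchymal cells/well; AC50 values obtained by fitting qHTS concentration-response data to the Hill equation.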

[14] = Cellular Toxicity (caspase-3) HepG2 (AID 654);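 further: cells exposed to compound for 16 hours before reading; 0% = DMSO alone and 100% = caspase signal from 100 µM tamoxifen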
Summary of the method: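 Concentration-response AC50 values reflect caspase-3/7 induction in HepG2 cells after 16 hours of compound exposure, quantified by luminescence from liberated aminoluciferin and referenced to 100 uM tamoxifen as full stimulation.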

[15] = Cellular Toxicity (caspase-3) Jurkat (AID 655); details: Jurkat caspase-3 activation, luminescence, DMSO = 0%, tamoxifen = 100%; at 92.2 µM (top of the series);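 further: cells exposed to compound for 16 h at 37 °C before reading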
Summary of the method: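 Luminescent Caspase-Glo 3/7 read-out (20 min, room temperature) after 16 h compound treatment at 37 C of 5000 Jurkat cells per well. AC50 derived by Hill-equation fitting, scaled between DMSO basal and 100 uM tamoxifen stimulation.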

[16] = Cellular Toxicity (caspase-3) HUV-EC-C (AID 656)
Summary of the method: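 Luminescent Caspase-Glo 3/7 readout after 16 h, 37 °C compound exposure of HUV-EC-C endothelial cells, 1000 per well, complete medium. AC50 derived by Hill fitting, with DMSO as baseline and 100 uM tamoxifen as full activation.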

[17] = Cellular Toxicity (caspase-3) SHSY5Y (AID 657)
Summary of the method: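 Luminescent Caspase-Glo 3/7 read-out, 1 hr room temperature, follows 16 hours of compound treatment of SH-SY5Y cells at 37 °C. Normalization: DMSO basal, 10 uM staurosporine as 100%; AC50 values from Hill-equation concentration-response fits.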

[18] = Cellular Toxicity (caspase-3) BJ (AID 658);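 further: 0% = DMSO basal and 100% = 10 µM staurosporine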
Summary of the method: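 Caspase-Glo 3/7 luminescence, read 1 hr after reagent at room temperature, in normal BJ fibroblasts exposed 16 hours at 37 °C. AC50 values from Hill-equation concentration-response, scaled between DMSO basal and 10 uM staurosporine as 100%.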

[19] = Cellular Toxicity (caspase-3) MRC-5 (AID 659);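 further: 0% = DMSO basal and 100% = 10 µM staurosporine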
Summary of the method: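 Luminescent Caspase-Glo 3/7 read-out (1 h, room temperature) after a 16 h, 37 °C compound exposure of MRC-5 lung fibroblasts at 1500 cells/well. Concentration-response AC50 from Hill equation; 0% DMSO, 100% 10 uM staurosporine.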

[20] = Cellular Toxicity (caspase-3) Mesangial (AID 660);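 further: combined caspase 3 and 7 activity read by Caspase-Glo luminescence; cells exposed to compound for 16 h before the caspase read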
Summary of the method: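 AC50 values come from Hill-equation fits of caspase 3/7 activation, measured as Caspase-Glo luminescence in human glomerular mesangial cells exposed to compound for 16 h at 37 °C; 100% set by 100 uM tamoxifen.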

[21] = Cellular Toxicity (caspase-3) SK-N-SH (AID 661);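 further: 0% = DMSO basal and 100% = 10 µM staurosporine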
Summary of the method: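 Apoptosis readout in SK-N-SH neuroblastoma: Caspase-Glo 3/7 luminescence following 16 hr treatment in complete culture medium. Normalization used DMSO and 10 uM staurosporine controls.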

[22] = Cellular Toxicity (caspase-3) H-4-II-E (AID 663); details: Potency: caspase-3 activation;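 further: cells exposed to compound for 16 hr before readout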
Summary of the method: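 Caspase 3/7 activation measured by luminescent aminoluciferin substrate cleavage after 16 hr compound treatment of H-4-II-E cells in complete medium. Increase normalized between DMSO (basal) and 100 uM tamoxifen (100%); Hill-equation AC50 from concentration-response.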

[23] = Cellular Toxicity (caspase-3) NIH 3T3 (AID 666);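 further: 0% = DMSO basal and 100% = 100 µM tamoxifen stimulation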
Summary of the method: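 Activity: caspase-3/7 induction, NIH 3T3 cells, 16 hr treatment at 37°C, luminescent Caspase-Glo detection; AC50 via Hill equation.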

[24] = Cellular Toxicity (caspase-3) Renal Proximal Tubule (AID 667);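 further: cells exposed to compound for 16 hours at 37 °C before detection; 0% = DMSO basal and 100% = 10 µM staurosporine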
Summary of the method: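 Caspase 3/7 activation measured by luminescent aminoluciferin release in primary rat proximal tubule cells after 16 hr compound exposure at 37 °C. AC50 from Hill-fitted concentration-response, scaled between DMSO and 10 uM staurosporine.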

[25] = molecular target: Cytochrome P450 3A4 (Homo sapiens) (UniProt P08684); experiment: qHTS Assay for Inhibitors and Substrates of Cytochrome P450 3A4 (AID 884); further: on the % scale 0 is the no-effect control and ±100 the full control effect; nearly all actives have a fitted effect of over 50% in size
Summary of the method: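 Luminescent readout of luciferin produced by CYP3A4 (20 nM) dealkylation of Luciferin-PPXE, 25 uM (its KM). NADPH-driven reaction ran 60 min at RT after 10 min compound preincubation; data scaled to 57 uM ketoconazole as 100% inhibition.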

Chain of Cytochrome P450 3A4 (Homo sapiens) (P08684 whole entry, looked up): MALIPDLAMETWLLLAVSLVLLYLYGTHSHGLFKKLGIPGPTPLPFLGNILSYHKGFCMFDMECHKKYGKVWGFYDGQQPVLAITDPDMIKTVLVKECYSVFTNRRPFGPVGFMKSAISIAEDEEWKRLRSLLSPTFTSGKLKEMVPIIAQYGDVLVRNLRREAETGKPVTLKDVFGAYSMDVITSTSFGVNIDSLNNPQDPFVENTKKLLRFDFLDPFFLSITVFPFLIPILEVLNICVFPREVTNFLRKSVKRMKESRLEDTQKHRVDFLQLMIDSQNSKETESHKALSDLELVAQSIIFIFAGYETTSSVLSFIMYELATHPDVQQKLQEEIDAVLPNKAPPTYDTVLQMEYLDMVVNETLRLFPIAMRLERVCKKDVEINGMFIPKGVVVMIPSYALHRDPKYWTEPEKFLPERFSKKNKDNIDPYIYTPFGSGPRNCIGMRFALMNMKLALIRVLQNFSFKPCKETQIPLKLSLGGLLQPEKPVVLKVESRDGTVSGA

C=CCc1ccc(OC)c(OC)c1
inactive: Potency [1] > 92 µM | Potency [2] > 92 µM | Potency [3] > 92 µM | Potency [4] > 92 µM | Potency [5] > 92 µM | Potency [6] | activity change, negative = cytotoxicity [7] -13.8% | Potency [8] | outcome [9] | Potency [10] | Potency [11] | activity change, negative = cytotoxicity [12] -5.61% | activity change, negative = cytotoxicity [13] -7.19% | outcome [14] | caspase-3 activation [15] -0.00061% | outcome [16] | outcome [17] | outcome [18] | outcome [19] | outcome [20] | outcome [21] | Potency [22] | outcome [23] | outcome [24] | Potency [25]
